# Publication PMC7862700, “An all-to-all approach to the identification of sequence-specific readers for epigenetic DNA modifications on cytosine”
# Assays:
# Test in all cases: DAPPL (digital affinity profiling via proximity ligation, sequencing); 10 mM Tris-HCl pH 7.5, 50 mM NaCl, 1 mM DTT, 4% glycerol, room temperature, 30 min; GST-TFs on glutathione beads, 16-mer random dsDNA library, 0.1% formaldehyde crosslink after washing; high values mean tight binding
# FLI1 = target: T1, FLI1 (Homo sapiens, UniProt Q01543 1-452); details: protein: recombinant; tags: N-terminal GST; dsDNA, one strand shown
# T1 sequence: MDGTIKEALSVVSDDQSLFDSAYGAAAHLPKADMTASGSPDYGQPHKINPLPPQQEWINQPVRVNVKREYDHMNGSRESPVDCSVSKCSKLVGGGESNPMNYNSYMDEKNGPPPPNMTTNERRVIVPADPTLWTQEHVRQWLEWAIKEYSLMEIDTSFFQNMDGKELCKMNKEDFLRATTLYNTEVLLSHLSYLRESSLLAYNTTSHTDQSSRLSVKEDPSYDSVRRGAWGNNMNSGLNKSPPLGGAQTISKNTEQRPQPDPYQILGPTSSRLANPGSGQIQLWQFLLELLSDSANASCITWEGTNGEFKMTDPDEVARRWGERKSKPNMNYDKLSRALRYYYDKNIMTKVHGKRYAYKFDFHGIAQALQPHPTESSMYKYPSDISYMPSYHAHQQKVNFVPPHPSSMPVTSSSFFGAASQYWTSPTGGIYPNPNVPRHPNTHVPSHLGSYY
# Summary of the method: (§1)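 GST fusions of human transcription factors were expressed in yeast and captured with glutathione beads. Once given DNA barcodes and pooled alongside a tag-only sample, they were incubated for 30 min at room temperature with 200 nmole of a random double-stranded 16-mer DNA library in Tris/NaCl/DTT/glycerol buffer, then washed, crosslinked (0.1% formaldehyde), proximity-ligated, PCR-amplified and sequenced on an Illumina NextSeq500. The binding signal of each hexamer is its read frequency for a factor divided by its frequency for the tag-only sample.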
# ELK1 = target: T2, ELK1 (Homo sapiens, UniProt P19419 1-428); details: protein: recombinant; tags: N-terminal GST; dsDNA, one strand shown
# T2 sequence: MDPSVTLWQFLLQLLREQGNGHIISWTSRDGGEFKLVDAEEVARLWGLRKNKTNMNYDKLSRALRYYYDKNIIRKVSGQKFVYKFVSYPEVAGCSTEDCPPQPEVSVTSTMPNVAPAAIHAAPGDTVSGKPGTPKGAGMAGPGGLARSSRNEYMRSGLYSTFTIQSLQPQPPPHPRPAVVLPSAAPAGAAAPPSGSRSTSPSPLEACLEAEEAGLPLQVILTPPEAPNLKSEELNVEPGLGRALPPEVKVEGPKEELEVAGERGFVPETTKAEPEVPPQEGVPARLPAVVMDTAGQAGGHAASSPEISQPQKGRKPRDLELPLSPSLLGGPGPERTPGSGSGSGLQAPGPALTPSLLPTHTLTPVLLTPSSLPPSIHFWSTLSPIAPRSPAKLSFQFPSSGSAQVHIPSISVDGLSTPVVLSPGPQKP
# Summary of the method: as §1
# GABPA = target: T3, GABPA (Homo sapiens, UniProt Q06546 1-454); details: protein: recombinant; tags: N-terminal GST; dsDNA, one strand shown
# T3 sequence: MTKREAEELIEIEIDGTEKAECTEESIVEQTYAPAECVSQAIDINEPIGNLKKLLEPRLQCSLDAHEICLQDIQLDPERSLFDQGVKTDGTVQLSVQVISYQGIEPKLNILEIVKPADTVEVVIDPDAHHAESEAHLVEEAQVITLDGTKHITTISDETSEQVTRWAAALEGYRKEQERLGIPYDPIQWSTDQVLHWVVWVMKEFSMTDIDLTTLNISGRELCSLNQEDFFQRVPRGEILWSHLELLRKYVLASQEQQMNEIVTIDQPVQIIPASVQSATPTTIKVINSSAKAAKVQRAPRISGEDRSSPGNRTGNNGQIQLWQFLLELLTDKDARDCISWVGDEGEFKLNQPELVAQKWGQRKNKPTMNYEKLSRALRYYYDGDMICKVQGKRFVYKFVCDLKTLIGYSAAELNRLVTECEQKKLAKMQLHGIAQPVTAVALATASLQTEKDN
# Summary of the method: as §1
# ERG = target: T4, ERG (Homo sapiens, UniProt P11308 1-479); details: protein: recombinant; tags: N-terminal GST; dsDNA, one strand shown
# T4 sequence: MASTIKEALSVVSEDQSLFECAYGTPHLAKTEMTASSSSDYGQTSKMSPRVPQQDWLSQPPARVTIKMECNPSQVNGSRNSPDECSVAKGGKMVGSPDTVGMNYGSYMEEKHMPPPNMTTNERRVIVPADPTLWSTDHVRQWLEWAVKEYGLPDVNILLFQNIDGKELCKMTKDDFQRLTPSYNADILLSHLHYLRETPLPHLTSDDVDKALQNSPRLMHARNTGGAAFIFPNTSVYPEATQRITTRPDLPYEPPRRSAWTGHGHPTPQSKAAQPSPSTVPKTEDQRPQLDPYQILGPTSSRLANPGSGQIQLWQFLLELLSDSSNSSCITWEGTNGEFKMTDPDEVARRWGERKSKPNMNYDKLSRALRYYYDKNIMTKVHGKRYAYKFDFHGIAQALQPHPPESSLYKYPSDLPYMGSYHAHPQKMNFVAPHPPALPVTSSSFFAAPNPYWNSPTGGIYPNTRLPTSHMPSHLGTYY
# Summary of the method: as §1
# ELF1 = ELF1 (Homo sapiens, UniProt P32519 1-619); details: protein: recombinant; tags: N-terminal GST; dsDNA, one strand shown
# ELF1, sequence (P32519 whole entry): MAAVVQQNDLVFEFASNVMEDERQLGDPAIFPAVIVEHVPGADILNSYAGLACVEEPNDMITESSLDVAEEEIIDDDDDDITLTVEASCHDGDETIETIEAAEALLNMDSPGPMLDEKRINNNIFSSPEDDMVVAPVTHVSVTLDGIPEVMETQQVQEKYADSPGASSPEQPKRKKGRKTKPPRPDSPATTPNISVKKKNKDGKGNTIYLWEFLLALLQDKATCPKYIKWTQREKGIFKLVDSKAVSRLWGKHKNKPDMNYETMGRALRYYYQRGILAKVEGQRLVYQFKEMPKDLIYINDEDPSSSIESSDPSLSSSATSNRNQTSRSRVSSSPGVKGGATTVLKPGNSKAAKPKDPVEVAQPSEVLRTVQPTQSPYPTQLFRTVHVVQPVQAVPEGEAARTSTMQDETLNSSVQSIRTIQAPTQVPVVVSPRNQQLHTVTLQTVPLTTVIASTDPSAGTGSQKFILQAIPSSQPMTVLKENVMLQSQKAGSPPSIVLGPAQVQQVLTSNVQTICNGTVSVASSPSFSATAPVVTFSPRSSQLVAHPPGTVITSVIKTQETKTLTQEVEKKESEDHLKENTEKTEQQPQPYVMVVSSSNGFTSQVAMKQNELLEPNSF
# Summary of the method: as §1
# EHF = target: T5, EHF (Homo sapiens, UniProt Q9NZC4 1-300); details: protein: recombinant; tags: N-terminal GST; dsDNA, one strand shown
# T5 sequence: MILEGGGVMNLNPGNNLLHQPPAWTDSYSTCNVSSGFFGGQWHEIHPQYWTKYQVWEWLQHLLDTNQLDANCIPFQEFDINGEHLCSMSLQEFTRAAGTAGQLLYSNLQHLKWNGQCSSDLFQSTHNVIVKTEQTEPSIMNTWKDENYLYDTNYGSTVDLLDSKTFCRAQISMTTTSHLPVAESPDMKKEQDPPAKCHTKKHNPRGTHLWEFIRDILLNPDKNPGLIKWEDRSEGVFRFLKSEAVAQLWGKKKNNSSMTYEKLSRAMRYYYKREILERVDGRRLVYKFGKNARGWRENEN
# Summary of the method: as §1
# SPI1 = SPI1 (Homo sapiens, UniProt P17947 1-270); details: protein: recombinant; tags: N-terminal GST; dsDNA, one strand shown
# Summary of the method: as §1
# SPIB = SPIB (Homo sapiens, UniProt Q01892 1-262); details: protein: recombinant; tags: N-terminal GST; dsDNA, one strand shown
# SPIB, sequence (Q01892 whole entry): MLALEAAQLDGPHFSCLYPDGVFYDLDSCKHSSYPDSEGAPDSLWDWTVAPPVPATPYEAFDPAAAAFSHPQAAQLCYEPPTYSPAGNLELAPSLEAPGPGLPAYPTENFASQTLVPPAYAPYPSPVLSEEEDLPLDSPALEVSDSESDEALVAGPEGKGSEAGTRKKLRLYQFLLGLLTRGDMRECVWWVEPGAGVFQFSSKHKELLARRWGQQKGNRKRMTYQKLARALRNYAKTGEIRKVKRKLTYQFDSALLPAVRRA
# Summary of the method: as §1
# ELK3 = target: T6, ELK3 (Homo sapiens, UniProt P41970 1-407); details: protein: recombinant; tags: N-terminal GST; dsDNA, one strand shown
# T6 sequence: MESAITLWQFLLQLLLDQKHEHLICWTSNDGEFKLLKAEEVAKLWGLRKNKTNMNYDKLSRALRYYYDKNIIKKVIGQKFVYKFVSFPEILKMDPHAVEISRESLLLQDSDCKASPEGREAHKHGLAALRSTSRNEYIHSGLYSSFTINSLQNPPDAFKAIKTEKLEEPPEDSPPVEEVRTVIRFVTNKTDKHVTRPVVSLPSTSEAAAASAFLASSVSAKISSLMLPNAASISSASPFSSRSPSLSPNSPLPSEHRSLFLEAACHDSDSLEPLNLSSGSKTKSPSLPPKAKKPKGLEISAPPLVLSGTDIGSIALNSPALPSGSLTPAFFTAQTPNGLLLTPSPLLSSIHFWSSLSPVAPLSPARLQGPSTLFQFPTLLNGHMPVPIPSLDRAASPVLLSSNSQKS
# Summary of the method: as §1
# FEV = target: T7, FEV (Homo sapiens, UniProt Q99581 1-238); details: protein: recombinant; tags: N-terminal GST; dsDNA, one strand shown
# T7 sequence: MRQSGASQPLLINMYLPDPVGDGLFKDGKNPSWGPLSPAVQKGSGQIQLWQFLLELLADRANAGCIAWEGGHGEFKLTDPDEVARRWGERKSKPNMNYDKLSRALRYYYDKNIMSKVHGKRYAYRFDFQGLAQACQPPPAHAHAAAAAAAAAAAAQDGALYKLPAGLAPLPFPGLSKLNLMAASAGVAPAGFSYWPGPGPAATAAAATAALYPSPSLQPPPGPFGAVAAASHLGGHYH
# Summary of the method: as §1
# ETV5 = ETV5 (Homo sapiens, UniProt P41161 1-510); details: protein: recombinant; tags: N-terminal GST; dsDNA, one strand shown
# ETV5, sequence (P41161 whole entry): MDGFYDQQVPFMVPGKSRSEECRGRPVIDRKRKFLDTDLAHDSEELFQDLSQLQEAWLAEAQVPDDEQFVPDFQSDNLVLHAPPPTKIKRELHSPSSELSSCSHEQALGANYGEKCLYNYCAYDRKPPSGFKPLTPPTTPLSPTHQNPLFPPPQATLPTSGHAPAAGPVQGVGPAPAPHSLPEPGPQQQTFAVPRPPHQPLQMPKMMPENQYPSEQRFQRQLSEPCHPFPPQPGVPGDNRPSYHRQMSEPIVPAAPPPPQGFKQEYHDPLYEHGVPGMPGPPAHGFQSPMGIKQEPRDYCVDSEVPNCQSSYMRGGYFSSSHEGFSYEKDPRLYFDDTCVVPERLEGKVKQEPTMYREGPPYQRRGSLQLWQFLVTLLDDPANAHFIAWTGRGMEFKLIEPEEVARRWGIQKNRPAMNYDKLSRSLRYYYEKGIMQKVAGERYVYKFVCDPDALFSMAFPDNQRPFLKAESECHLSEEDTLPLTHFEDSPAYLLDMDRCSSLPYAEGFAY
# Summary of the method: as §1
# HSF1 = HSF1 (Homo sapiens, UniProt Q00613 1-529); details: protein: recombinant; tags: N-terminal GST; chain copies: 3; dsDNA, one strand shown
# HSF1, sequence (Q00613 whole entry): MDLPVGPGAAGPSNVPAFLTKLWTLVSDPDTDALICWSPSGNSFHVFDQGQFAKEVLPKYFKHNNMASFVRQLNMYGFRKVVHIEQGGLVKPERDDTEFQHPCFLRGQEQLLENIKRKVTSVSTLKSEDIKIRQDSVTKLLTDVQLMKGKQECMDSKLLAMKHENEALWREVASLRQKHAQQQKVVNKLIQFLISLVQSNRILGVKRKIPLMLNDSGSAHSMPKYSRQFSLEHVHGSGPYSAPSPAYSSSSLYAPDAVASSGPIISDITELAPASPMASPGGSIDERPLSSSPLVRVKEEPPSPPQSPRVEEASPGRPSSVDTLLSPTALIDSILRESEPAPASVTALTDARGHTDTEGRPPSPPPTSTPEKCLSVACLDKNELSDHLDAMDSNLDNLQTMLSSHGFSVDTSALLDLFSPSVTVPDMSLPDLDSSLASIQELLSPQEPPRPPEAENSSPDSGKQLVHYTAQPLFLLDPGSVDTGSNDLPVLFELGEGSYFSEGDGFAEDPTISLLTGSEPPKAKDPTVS
# Summary of the method: as §1
# SPIC = target: T8, SPIC (Homo sapiens, UniProt Q8N5J4 1-248); details: protein: recombinant; tags: N-terminal GST; dsDNA, one strand shown
# T8 sequence: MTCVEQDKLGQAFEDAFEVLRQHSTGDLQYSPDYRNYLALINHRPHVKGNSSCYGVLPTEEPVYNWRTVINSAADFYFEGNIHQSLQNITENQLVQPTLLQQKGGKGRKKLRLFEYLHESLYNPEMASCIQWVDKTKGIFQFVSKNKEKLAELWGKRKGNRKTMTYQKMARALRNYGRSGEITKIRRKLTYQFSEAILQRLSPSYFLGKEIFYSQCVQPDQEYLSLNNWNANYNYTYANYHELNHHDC
# Summary of the method: as §1
# ELF4 = ELF4 (Homo sapiens, UniProt Q99607 1-663); details: protein: recombinant; tags: N-terminal GST; dsDNA, one strand shown
# ELF4, sequence (Q99607 whole entry): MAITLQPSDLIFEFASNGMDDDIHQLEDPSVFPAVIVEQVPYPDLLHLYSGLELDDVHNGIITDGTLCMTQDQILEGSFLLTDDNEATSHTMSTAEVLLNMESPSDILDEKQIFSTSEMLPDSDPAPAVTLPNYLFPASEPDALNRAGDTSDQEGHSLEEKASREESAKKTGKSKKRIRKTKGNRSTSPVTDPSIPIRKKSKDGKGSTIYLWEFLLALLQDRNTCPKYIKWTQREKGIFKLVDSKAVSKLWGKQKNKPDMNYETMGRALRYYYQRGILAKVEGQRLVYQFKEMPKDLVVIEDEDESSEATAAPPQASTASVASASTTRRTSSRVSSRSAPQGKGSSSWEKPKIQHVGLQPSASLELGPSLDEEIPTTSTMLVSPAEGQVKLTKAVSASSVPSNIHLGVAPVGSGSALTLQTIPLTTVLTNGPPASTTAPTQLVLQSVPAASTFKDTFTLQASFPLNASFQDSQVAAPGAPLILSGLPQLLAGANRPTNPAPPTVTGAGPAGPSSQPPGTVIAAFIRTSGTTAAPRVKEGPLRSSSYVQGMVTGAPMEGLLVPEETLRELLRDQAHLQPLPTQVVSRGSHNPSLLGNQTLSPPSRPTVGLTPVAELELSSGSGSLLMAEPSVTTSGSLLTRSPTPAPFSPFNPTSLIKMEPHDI
# Summary of the method: as §1
# ELK4 = target: T9, ELK4 (Homo sapiens, UniProt P28324-2 1-405); details: protein: recombinant; tags: N-terminal GST; dsDNA, one strand shown
# T9 sequence: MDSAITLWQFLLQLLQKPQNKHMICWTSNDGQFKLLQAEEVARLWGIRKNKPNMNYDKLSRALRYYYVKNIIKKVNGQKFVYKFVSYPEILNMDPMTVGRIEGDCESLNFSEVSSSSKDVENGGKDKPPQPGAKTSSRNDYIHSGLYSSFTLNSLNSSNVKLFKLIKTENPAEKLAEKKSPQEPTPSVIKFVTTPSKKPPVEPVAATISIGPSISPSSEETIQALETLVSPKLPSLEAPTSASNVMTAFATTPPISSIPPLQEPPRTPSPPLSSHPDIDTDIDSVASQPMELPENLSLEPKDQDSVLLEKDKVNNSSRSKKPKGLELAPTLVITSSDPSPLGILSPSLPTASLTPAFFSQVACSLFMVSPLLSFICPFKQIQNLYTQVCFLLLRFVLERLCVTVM
# Summary of the method: as §1
# ETV2 = target: T10, ETV2 (Homo sapiens, UniProt O00321 1-342); details: protein: recombinant; tags: N-terminal GST; dsDNA, one strand shown
# T10 sequence: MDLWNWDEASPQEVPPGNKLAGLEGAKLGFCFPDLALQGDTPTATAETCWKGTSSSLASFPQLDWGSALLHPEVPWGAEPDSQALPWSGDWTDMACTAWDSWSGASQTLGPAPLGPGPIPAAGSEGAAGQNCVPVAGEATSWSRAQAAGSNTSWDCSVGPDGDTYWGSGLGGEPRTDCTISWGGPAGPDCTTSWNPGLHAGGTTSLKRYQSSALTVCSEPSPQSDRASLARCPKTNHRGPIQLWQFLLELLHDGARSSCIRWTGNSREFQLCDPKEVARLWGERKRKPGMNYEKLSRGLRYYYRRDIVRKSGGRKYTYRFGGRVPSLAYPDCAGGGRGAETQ
# Summary of the method: as §1
# ELF3 = target: T11, ELF3 (Homo sapiens, UniProt P78545 1-371); details: protein: recombinant; tags: N-terminal GST; dsDNA, one strand shown
# T11 sequence: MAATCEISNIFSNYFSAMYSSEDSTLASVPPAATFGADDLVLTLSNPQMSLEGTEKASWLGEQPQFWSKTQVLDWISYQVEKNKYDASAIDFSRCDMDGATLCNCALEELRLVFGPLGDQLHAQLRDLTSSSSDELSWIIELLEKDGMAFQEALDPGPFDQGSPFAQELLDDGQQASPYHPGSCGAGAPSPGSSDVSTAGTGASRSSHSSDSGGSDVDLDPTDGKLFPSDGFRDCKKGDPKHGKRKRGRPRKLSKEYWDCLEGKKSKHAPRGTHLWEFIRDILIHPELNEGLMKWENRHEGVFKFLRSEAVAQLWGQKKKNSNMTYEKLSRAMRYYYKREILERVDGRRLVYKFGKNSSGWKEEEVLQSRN
# Summary of the method: as §1
# CRX = CRX (Homo sapiens, UniProt O43186 1-299); details: protein: recombinant; tags: N-terminal GST; dsDNA, one strand shown
# CRX, sequence (O43186 whole entry): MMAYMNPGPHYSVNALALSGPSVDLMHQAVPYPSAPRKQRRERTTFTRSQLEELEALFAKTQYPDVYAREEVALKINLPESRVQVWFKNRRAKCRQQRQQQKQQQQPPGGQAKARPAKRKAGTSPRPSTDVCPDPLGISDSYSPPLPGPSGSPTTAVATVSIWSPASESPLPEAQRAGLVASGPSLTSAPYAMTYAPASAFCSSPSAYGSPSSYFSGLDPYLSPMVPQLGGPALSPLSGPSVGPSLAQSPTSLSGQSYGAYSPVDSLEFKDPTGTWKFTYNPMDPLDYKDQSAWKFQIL
# Summary of the method: as §1
# ETV1 = ETV1 (Homo sapiens, UniProt P50549 1-477); details: protein: recombinant; tags: N-terminal GST; dsDNA, one strand shown
# ETV1, sequence (P50549 whole entry): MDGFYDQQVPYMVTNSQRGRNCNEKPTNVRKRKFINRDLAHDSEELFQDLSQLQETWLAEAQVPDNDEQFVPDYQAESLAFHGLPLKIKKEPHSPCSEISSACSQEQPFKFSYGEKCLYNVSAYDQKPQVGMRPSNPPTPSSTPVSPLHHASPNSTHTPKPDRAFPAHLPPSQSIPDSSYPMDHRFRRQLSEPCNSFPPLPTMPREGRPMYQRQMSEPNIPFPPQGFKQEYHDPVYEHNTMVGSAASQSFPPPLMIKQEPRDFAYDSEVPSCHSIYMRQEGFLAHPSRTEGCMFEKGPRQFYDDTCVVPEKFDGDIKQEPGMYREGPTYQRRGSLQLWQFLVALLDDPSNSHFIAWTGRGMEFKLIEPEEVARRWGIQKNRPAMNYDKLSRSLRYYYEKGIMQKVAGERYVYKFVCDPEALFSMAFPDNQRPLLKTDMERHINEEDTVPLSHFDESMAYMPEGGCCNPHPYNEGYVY
# Summary of the method: as §1
sequence,measurement,setting,value
TGTTCC,binding signal,FLI1,"1.69 fold enrichment (6-mer frequency, TF over GST control)"
same,binding signal,ELK1,"1.61 fold enrichment (6-mer frequency, TF over GST control)"
same,binding signal,GABPA,"1.74 fold enrichment (6-mer frequency, TF over GST control)"
same,binding signal,ERG,"1.68 fold enrichment (6-mer frequency, TF over GST control)"
same,binding signal,ELF1,"1.66 fold enrichment (6-mer frequency, TF over GST control)"
same,binding signal,EHF,"1.83 fold enrichment (6-mer frequency, TF over GST control)"
same,binding signal,SPI1,"1.81 fold enrichment (6-mer frequency, TF over GST control)"
same,binding signal,SPIB,"1.8 fold enrichment (6-mer frequency, TF over GST control)"
same,binding signal,ELK3,"1.5 fold enrichment (6-mer frequency, TF over GST control)"
same,binding signal,FEV,"1.69 fold enrichment (6-mer frequency, TF over GST control)"
same,binding signal,ETV5,"1.71 fold enrichment (6-mer frequency, TF over GST control)"
same,binding signal,HSF1,"1.85 fold enrichment (6-mer frequency, TF over GST control)"
same,binding signal,SPIC,"2 fold enrichment (6-mer frequency, TF over GST control)"
same,binding signal,ELF4,"1.64 fold enrichment (6-mer frequency, TF over GST control)"
same,binding signal,ELK4,"1.49 fold enrichment (6-mer frequency, TF over GST control)"
same,binding signal,ETV2,"1.78 fold enrichment (6-mer frequency, TF over GST control)"
same,binding signal,ELF3,"1.6 fold enrichment (6-mer frequency, TF over GST control)"
same,binding signal,CRX,"1.21 fold enrichment (6-mer frequency, TF over GST control)"
same,binding signal,ETV1,"1.86 fold enrichment (6-mer frequency, TF over GST control)"
